About 6,500 targets were measured; listed, in parts, are those with a hit and a random draw of the rest. About 2% of all pairs of compound and target were hits.
compound: COC(=O)C#Cc1ccccc1 [methyl 3-phenylpropiolate]; experiment: log2 ratio of iodoacetamide-alkyne labeling of the cysteine site, DMSO over compound (competition); higher = stronger covalent engagement of the cysteine by the compound, active = 1 or more; details: 500 µM; treatment time 1 h; system: HEK293T cell lysate
Outline: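 Three replicates, each with duplicate channels, were prepared from HEK293T lysate (2 mg/mL) treated with vehicle or electrophile at 500 µM for 1 h at ambient temperature. Iodoacetamide alkyne was then applied for 1 h, and samples were clicked to sCIP-TMT reagents, pooled, trypsin-digested overnight at 37 °C, enriched on streptavidin, acid-eluted and analysed on Orbitrap Eclipse LC-MS/MS with FAIMS, with FragPipe quantification. The log2 competition ratio per cysteine is the mean control-channel divided by the mean compound-channel reporter intensity. Cysteines quantified in only one replicate were left out.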

Chain of UniProt P11717 (P11717 whole entry, looked up): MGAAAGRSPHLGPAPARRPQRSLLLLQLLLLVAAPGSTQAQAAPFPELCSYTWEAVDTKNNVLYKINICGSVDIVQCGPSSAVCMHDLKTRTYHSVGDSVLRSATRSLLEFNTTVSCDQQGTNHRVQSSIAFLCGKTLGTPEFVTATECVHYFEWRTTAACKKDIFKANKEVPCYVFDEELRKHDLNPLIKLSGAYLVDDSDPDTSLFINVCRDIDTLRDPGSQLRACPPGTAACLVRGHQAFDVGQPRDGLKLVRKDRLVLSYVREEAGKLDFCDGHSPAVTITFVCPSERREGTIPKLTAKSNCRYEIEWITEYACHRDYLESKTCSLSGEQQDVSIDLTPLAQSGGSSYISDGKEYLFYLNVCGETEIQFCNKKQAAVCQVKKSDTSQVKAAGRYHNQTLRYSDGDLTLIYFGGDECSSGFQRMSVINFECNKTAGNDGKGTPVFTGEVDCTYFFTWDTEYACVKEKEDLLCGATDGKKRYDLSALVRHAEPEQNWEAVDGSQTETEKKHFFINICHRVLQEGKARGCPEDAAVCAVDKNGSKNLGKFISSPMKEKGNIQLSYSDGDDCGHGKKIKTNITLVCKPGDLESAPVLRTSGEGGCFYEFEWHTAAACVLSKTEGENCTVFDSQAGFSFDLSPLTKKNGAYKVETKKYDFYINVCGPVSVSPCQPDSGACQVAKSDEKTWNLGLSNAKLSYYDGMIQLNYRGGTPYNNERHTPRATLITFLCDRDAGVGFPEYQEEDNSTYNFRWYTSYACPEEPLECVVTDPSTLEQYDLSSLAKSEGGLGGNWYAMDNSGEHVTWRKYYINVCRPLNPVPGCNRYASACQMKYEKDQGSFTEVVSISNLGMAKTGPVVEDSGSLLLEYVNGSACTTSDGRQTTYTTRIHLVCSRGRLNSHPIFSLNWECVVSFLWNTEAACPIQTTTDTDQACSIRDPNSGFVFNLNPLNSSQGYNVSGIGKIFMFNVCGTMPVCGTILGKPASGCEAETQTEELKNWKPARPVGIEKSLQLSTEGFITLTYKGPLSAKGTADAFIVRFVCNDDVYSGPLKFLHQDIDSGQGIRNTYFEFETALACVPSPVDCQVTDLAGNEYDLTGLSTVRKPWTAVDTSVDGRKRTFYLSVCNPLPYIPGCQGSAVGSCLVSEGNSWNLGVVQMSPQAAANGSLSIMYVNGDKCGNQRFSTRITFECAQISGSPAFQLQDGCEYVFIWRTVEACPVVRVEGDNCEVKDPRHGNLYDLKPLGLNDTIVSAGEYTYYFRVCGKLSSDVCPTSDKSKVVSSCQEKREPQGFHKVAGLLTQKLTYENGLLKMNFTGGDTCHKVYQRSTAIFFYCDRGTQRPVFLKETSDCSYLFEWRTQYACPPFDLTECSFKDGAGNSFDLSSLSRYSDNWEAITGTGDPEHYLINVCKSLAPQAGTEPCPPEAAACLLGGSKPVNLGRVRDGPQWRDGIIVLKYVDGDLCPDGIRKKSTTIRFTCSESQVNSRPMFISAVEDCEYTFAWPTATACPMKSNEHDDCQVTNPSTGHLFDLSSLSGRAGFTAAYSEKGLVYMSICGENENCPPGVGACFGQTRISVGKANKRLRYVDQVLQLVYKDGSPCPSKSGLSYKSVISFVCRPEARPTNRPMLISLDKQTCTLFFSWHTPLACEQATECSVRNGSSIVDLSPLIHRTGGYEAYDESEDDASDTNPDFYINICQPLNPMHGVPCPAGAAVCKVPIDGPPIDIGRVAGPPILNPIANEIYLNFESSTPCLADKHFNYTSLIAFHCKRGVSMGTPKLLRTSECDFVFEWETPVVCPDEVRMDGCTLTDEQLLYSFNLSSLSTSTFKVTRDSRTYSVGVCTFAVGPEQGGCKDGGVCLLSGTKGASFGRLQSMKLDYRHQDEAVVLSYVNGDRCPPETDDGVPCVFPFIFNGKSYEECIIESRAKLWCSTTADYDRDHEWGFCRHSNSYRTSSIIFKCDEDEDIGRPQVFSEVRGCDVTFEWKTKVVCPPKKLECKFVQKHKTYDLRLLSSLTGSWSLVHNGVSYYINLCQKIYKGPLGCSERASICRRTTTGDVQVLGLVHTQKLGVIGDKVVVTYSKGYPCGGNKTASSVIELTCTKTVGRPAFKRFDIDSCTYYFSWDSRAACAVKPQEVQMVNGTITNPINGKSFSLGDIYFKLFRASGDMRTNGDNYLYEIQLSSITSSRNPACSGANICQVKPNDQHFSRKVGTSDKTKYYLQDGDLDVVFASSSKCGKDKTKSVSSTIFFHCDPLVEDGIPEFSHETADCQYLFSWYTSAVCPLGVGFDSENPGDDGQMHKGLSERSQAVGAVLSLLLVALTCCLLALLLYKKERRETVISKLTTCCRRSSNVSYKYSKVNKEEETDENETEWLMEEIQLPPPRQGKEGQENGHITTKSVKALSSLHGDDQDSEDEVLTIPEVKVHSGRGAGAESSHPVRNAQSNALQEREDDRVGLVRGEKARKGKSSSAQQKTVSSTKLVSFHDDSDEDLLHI
Chain of UniProt P46940 (P46940 whole entry, looked up): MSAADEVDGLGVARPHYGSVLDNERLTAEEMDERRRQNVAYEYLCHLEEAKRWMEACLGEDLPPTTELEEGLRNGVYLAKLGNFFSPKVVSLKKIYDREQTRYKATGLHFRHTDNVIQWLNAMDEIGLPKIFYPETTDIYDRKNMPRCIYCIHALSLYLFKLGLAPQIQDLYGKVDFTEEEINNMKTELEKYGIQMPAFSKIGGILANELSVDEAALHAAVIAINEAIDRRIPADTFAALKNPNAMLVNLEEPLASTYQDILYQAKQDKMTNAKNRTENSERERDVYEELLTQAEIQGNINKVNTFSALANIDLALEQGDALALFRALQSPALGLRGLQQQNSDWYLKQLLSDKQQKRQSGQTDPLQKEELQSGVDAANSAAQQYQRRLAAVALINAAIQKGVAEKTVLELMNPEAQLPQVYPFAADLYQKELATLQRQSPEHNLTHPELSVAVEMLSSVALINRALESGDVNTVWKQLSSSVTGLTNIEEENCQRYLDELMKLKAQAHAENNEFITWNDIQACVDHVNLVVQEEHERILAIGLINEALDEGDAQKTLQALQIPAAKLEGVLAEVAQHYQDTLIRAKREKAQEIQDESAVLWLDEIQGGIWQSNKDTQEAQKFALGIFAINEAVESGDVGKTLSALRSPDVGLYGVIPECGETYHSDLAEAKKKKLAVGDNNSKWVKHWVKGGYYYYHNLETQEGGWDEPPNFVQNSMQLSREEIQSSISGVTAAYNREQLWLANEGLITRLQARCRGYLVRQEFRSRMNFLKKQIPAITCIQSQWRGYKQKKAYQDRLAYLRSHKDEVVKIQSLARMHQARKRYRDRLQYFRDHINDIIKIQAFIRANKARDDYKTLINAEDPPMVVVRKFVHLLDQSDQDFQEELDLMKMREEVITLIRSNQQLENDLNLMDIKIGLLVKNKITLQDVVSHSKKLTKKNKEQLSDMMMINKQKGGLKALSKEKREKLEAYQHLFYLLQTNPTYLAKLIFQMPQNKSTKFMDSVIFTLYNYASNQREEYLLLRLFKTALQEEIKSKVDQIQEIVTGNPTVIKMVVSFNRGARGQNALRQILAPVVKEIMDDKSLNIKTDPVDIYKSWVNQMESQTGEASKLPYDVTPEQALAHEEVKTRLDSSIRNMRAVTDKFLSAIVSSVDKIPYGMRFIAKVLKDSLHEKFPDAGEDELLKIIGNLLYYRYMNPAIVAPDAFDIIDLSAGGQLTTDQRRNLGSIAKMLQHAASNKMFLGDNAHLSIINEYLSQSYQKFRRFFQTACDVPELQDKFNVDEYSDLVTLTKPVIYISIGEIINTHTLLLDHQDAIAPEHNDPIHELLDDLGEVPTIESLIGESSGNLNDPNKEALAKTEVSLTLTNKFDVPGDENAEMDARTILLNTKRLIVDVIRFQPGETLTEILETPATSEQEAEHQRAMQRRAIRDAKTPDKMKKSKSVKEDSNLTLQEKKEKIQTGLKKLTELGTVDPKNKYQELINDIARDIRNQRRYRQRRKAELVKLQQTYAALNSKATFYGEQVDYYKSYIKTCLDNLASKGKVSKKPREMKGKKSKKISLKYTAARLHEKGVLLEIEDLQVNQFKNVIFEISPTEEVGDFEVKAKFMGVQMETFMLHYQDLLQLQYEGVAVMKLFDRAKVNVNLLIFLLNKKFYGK
Chain of UniProt P40926 (P40926 whole entry, looked up): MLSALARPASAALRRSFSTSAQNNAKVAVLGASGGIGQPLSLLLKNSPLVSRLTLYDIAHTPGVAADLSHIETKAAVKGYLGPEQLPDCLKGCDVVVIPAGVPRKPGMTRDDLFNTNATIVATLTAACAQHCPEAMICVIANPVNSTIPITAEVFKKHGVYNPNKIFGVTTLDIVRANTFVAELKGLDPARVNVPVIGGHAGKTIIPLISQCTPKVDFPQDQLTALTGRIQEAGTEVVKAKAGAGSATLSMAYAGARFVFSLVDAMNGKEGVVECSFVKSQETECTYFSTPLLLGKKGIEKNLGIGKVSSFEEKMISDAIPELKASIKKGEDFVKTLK
Chain of UniProt P13489 (P13489 whole entry, looked up): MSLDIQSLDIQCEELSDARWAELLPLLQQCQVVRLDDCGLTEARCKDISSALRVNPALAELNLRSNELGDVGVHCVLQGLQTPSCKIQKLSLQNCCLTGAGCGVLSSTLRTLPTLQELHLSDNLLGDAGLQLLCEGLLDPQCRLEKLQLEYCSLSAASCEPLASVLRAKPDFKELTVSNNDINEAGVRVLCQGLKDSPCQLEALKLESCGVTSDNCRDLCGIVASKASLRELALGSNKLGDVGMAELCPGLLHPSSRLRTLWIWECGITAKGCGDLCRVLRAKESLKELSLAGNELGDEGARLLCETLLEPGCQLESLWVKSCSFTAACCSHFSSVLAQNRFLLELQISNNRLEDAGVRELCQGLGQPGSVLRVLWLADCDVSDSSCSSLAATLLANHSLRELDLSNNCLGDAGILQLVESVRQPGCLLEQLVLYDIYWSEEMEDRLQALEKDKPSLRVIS
Chain of UniProt P51970 (P51970 whole entry): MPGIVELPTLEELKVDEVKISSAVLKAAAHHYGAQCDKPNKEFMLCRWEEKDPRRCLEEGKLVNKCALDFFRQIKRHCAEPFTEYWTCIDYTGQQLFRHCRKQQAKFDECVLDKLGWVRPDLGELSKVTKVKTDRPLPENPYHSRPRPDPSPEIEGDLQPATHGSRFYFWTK

| Target | log2 ratio of iodoacetamide-alkyne labeling |
| --- | --- |
| IQGAP1 C781 (UniProt P46940) | 0.821 (inactive) |
| RPL9 C134 (UniProt P32969) | 0.0357 (inactive) |
| IGF2R C2232 (UniProt P11717) | 1.08 (active) |
| LRPPRC C863 (UniProt P42704) | -0.00586 (inactive) |
| APC C1387 (UniProt P25054) | 0.256 (inactive) |
| TMPO C341 (UniProt P42166) | 1.77 (active) |
| HSP90AA1 C420 (UniProt P07900) | -0.4 (inactive) |
| RRM1 C26 (UniProt P23921) | 0.0708 (inactive) |
| UniProt O96017_C539 | 0.494 (inactive) |
| ALDOA C202 (UniProt P04075) | -0.0261 (inactive) |
| UniProt P49591_C438 | 0.0645 (inactive) |
| MDH2 C128 (UniProt P40926) | -0.335 (inactive) |
| NDUFA8 C110 (UniProt P51970) | 1.12 (active) |
| TCP1 C218 (UniProt P17987) | 0.0267 (inactive) |
| CCT6A C282 (UniProt P40227) | 0.13 (inactive) |
| ADD1 C68 (UniProt P35611) | 0.368 (inactive) |
| PRKCSH C500 (UniProt P14314) | 0.513 (inactive) |
| PRKAR2A C128 (UniProt P13861) | 0.00919 (inactive) |
| CAPN2 C301 (UniProt P17655) | 2.17 (active) |

| Target | log2 ratio of iodoacetamide-alkyne labeling |
| --- | --- |
| TTK C322 (UniProt P33981) | 1.29 (active) |
| FLNA C2107 (UniProt P21333) | 0.12 (inactive) |
| ST13 C209 (UniProt P50502) | 0.272 (inactive) |
| FH C333 (UniProt P07954) | 0.338 (inactive) |
| MCM3 C319 (UniProt P25205) | -0.032 (inactive) |
| RNH1 C75 (UniProt P13489) | 0.145 (inactive) |
| PARP1 C429 (UniProt P09874) | 0.192 (inactive) |
| MSH6 C1337 (UniProt P52701) | 0.14 (inactive) |
| PPP2R1B C306 (UniProt P30154) | 0.0579 (inactive) |
| POLD1 C837 (UniProt P28340) | 1.16 (active) |
| UniProt P35568_C494 | 0.123 (inactive) |
| MTOR C300 (UniProt P42345) | 0.376 (inactive) |
| ACAA2 C128 (UniProt P42765) | 1.22 (active) |
| PPP2R1A C377 (UniProt P30153) | 0.919 (inactive) |
| EEF2 C567 (UniProt P13639) | 0.0358 (inactive) |
| UniProt P26639_C107 | 0.12 (inactive) |
| DSP C174 (UniProt P15924) | 1.06 (active) |
| MSH2 C333 (UniProt P43246) | 1.16 (active) |

Source: the supplement of paper PMC11006884
